This is one part of a sample in which hits are shown more often than they occur.
HDAC3 inh = inhibitors of human histone deacetylase 3; actives 0.15% (n = 320,000); inhibition, % at 8.3 µM; recombinant HDAC3, fluorogenic peptide/trypsin coupled, fluorescence; in the data active = inhibition above about 26%, passing the limit was not always enough; inconclusive = no clear call, values can overlap the other calls
GC-B act = GC-B (human) receptor activation. AID 1920062. P20594. HEK293-GC-B cells, CNP EC30, cGMP TR-FRET; 0% at EC30 CNP, 100% saturating CNP. activation, % at 10 µM. actives 0.11% (n = 370,000);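 active = activation at 10 µM reaching about 35% in either raw or pattern-adjusted values, limit read from the data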
NPR1 activator = GC-A (human) enzyme activation | P16066 | HEK293 GC-A cells, cGMP TR-FRET, EC30 ANP; 0% at EC30 ANP, 100% saturating ANP | activation, % at 10 µM | actives 0.14% (n = 370,000) | AID 1671463; in the data active = activation above about 40%
ALR H2O2 inh = inhibitors of human sulfhydryl oxidase ALR; P55789; actives 3.8% (n = 290,000); purified ALR, DTT oxidation, H2O2 HRP-luminol luminescence; inhibition, % (test concentration not listed);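 active = mean replicate inhibition above about 79%, with every replicate also reaching it, limit read from the data; inconclusive = only one of the two criteria met; inactive = mean below limit and not every replicate reaching it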
Starred values were filed as active, the others as inactive; ? = inconclusive; / = no result shown.

SMILES	HDAC3 inh	GC-B act	NPR1 activator	ALR H2O2 inh
O=C(CCn1c(=S)oc2ccccc21)N1CCN(c2ccc(F)cc2)CC1	-1	-6	-3	33
CCOC(=O)c1sc(N2C(=O)C(O)=C(C(=O)c3ccco3)C2c2ccc([N+](=O)[O-])cc2)nc1C (stereo not given)	4	-3	0	/
NC(=O)c1ccsc1NC(=O)COC(=O)C1CCCN1C(=O)c1cccs1 (stereo not given)	6	3	0	97*
N#Cc1ccsc1NC(=O)CN1CCN(c2ccc(O)cc2)CC1	-1	-9	0	99*
CCCCOC(=O)Sc1nc2ccccc2o1	3	-2	7	93*
COc1ccc(N2CCN(CC(=O)Nc3cc(C)cc(C)c3)CC2)cc1	3	-2	2	/
O=C(Nc1ccccc1)c1ccc(S(=O)(=O)N2CCC(C(=O)O)CC2)cc1	6	2	2	-1
N#Cc1c(-c2cccc(Cl)c2)[nH]c(=S)[nH]c1=O	-3	-6	3	80*
COc1ccc(/C=C/C(=O)NC(=S)NNC(=O)c2ccco2)cc1	4	-7	2	86*
Cc1[nH]c2ccccc2c1N=Nc1cccc(C(=O)O)c1	4	-6	-3	98*
CCc1c(C)nc(SCC(=O)Nc2ccc3c(c2)OCCO3)[nH]c1=O	-3	-3	2	99*
COc1cc2[nH]c(=S)n(CC3CCCO3)c(=O)c2cc1OC (stereo not given)	6	0	-2	49
O=C(NCSc1ccncn1)c1ccccc1	0	-2	2	99*
Cc1nc2cc(N)ccc2n1-c1ccccc1	-5	0	-1	99*
CCC(=O)N1CCN=C1SCc1ccccc1	2	0	1	-8
CCSc1nc(N2CCOCC2)c2c(c1C#N)CC(C)(C)N(C)C2	2	11	5	/
Nc1ccc(Sc2cnn(-c3ccccc3)c(=O)c2Cl)cc1	-1	3	0	92*
CCCCCOc1ccc(Br)cc1CSC(=N)N	/	-18	-43	/
C=CCNC(=O)C1COc2ccccc2O1 (stereo not given)	/	-2	3	-4
CN(C)c1ccc2nc3ccc(=O)cc-3sc2c1	/	-33	-114	/
Cc1ccc(OCC(=O)N(C)CC(=O)Nc2cccc(F)c2)cc1	-1	-4	-2	1
COc1ccc(NC2CCCN(C(=O)c3cc(CC(C)C)nc(N)n3)C2)cc1 (stereo not given)	6	3	3	93*
COc1ccc(NC(=O)c2sc(=O)n(Cc3ccc4ccccc4c3)c2C)cc1OC	/	-12	-4	/
COc1ccc(N2CCN(CC(O)COc3ccc(F)cc3)CC2)cc1 (stereo not given)	-5	1	4	99*
CC1(C)CC(=O)C2=C(C1)Nc1cc3c(cc1C2c1ccc(F)cc1)OCO3 (stereo not given)	-5	-4	5	98*
SMILES	HDAC3 inh	GC-B act	NPR1 activator	ALR H2O2 inh
CCS(=O)(=O)c1ccc2oc(Nc3cccc(OC)c3)nc2c1	2	8	3	97*
CCN(CC)CCNC(=O)Cn1cnc2sc(C)c(S(=O)(=O)N3CC(C)CC(C)C3)c2c1=O (stereo not given)	-1	2	-1	7
O=C(O)c1cccc(-c2ccc(/C=N/n3cnc4sc5c(c4c3=O)CCCC5)o2)c1	-5	/	/	22
COC(=O)[C@H](CC(C)C)N1Cc2cc(OC)cc(OC)c2-c2ccccc2S1(=O)=O	/	-4	-4	/
CC(NC(=O)CCn1c(=S)[nH]c2ccsc2c1=O)c1ccccc1 (stereo not given)	2	-2	0	95*
Cc1c2cc(O)c(=O)cc-2oc2cc(O)c(O)cc12	-1	2	-8	93*
CCC(=O)N1CCN=C1SCc1cccc(F)c1	1	2	5	97*
Cc1cc(C)c2[nH]c(C(=O)Nc3ccc(F)cc3Br)cc2c1	-3	-2	-3	-3
CC1=NN(c2nc(N)nc(/C(C#N)=C/c3ccc([N+](=O)[O-])o3)n2)C(C)(C)C1	/	41*	46*	/
c1ccc(-n2cnc3cc(NCc4cccs4)ccc32)cc1	-19	3	-10	97*
O=C(Cc1ccccc1F)Nc1cc(Cl)ccc1N1CCCC1	0	-6	-12	/
O=C(Oc1ccc(=O)[nH]n1)c1ccccc1	/	0	2	/
Cn1c(SC2C(=O)CC(C)(C)CC2=O)nnc1-c1ccco1	4	6	1	1

Screening results deposited in PubChem BioAssay by several laboratories.
